# Laboratory results reported in PubChem BioAssay (NCI).
# Where “and” joins values, the source holds several entries; their conditions need not be identical. Equal values may be shown once. About 83,000 compounds went through this panel and 20% of them were active in at least one assay; those are over-represented in the sample as a whole.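 Treatment: one concentration, 48 hours, 96-well format. Scoring: percent growth, with anything below 10 considered active.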 Values without a mark were called inactive. Calls of active or inactive are those of the source.
# System: NCI-H23 lung
# Assay: NCI-60 one-dose screen, 48 h (100 = growth as untreated, 0 = no growth, -100 = all killed)
# Details: 10 µM unless noted
row,Compound,growth
1,C#C[C@]1(O)CC[C@H]2[C@@H]3CC=C4c5sc(Nc6ncccc6C)nc5CC[C@]4(C)[C@H]3CC[C@@]21C,9.38% (active)
2,CC(=O)N(O)CCCCCNC(=O)CCC(=O)N(O)CCCCCNC(=O)CCC(=O)N(O)CCCCCN(CCCCCCCCCC[P+](c1ccccc1)(c1ccccc1)c1ccccc1)CCCCCCCCCC[P+](c1ccccc1)(c1ccccc1)c1ccccc1,-16.5% (active)
3,O=C1Nc2ccccc2/C1=N\c1nnc(-c2ccccc2)o1,91.8%
4,CCCCCCCCCC(=O)NC(C)(C)C(=O)N1CCC[C@H]1C(=O)N[C@@H](CC(C)C)C(=O)N[C@@](C)(CC)C(=O)N[C@@H](CCC(N)=O)C(=O)N[C@H](CCC(N)=O)C(=O)NC(C)(C)C(=O)NC(C)(C)C(=O)N[C@@H](CCC(N)=O)C(=O)N[C@H](CC(C)C)C(=O)N[C@H](CO)CC(C)C,-85.9% (active) and -32.1% (active)
5,Fc1cccc(Cl)c1/C=N/Nc1nc(N/N=C/c2c(F)cccc2Cl)nc(N2CCCCC2)n1,44.8%
6,Cc1ccc(/C(N)=N/C(N)=N/c2nc3ccccc3s2)cc1,48.9%
7,CCc1cc2c(cc1Cl)nc1c(=O)[nH]c(=O)nc-1n2CCOCC(C)(C)C,72.1%
8,Cc1csc(/N=C(N)/N=C(\N)c2cccc(Br)c2)n1,89.1%
9,Brc1cccc(-c2cc(-c3cnc4c(c3)OCCO4)n[nH]2)c1,52.4%
10,CN(C)CC(=O)Nc1nc(-c2cccc(NS(=O)(=O)c3cccc4c(N(C)C)cccc34)c2)cs1,75.6%
